F508del corr: CFTR F508del correction in bronchial cells; CFBE cells, YFP halide quenching; stimulated with forskolin plus potentiator P3; % fluorescence drop versus neutral controls; activity (quench increase), % at 7.58 µM; 350,000 tested, 0.36% active; AID 720511;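 active means mean added fluorescence quench of at least 8% versus neutral control, with both replicates also reaching 8%; inconclusive means only one of the mean or replicate conditions met; inactive means mean below 8% and not both replicates reaching 8%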;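 further: cells transiently co-express mutant CFTR-F508del with the halide-sensitive YFP; corrector assay measuring rescue of mutant channel to the surface after 24 h compound exposure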
N-glyco inh: blocks N-linked glycosylation in D54 reporter cells | D54 ERlucT glycosylation luciferase reporter, 24 h; percent of 100 nM tunicamycin response | reporter increase, % at 12.5 µM | 360,000 tested, 0.23% active;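 active means mean luciferase reporter signal, scaled so untreated is 0 and the glycosylation-blocking control 100, at or above a set limit in every replicate; inconclusive means mean reaches the limit but not every replicate does; inactive means mean below the limit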;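 further: luciferase carries N-glycosylation sites so blocking glycosylation raises the light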
PvdQ acylase: P. aeruginosa PvdQ acylase inhibition. purified PvdQ acylase, fluorescence plate reader. inhibition, % at 10 µM. 340,000 tested, 0.063% active; in the data active means inhibition above about 30%, passing the limit was not always enough; inconclusive means no clear call, values can overlap the other calls
RAD54 inh: inhibitors of human RAD54 branch migration; Q92698; RAD54 Holliday junction branch migration, FAM/BHQ fluorescence; inhibition, % at 10.4 µM; 360,000 tested, 0.14% active; AID 602329;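 active means mean normalized replicate activity at least 40 and at least half of replicates scoring 40 or more; inconclusive means only one of the two criteria met; inactive means mean below 40 and under half of replicates reaching 40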;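 further: inhibitors cause a drop in the FAM fluorescence signal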
Target sequence (Q92698 whole entry, looked up): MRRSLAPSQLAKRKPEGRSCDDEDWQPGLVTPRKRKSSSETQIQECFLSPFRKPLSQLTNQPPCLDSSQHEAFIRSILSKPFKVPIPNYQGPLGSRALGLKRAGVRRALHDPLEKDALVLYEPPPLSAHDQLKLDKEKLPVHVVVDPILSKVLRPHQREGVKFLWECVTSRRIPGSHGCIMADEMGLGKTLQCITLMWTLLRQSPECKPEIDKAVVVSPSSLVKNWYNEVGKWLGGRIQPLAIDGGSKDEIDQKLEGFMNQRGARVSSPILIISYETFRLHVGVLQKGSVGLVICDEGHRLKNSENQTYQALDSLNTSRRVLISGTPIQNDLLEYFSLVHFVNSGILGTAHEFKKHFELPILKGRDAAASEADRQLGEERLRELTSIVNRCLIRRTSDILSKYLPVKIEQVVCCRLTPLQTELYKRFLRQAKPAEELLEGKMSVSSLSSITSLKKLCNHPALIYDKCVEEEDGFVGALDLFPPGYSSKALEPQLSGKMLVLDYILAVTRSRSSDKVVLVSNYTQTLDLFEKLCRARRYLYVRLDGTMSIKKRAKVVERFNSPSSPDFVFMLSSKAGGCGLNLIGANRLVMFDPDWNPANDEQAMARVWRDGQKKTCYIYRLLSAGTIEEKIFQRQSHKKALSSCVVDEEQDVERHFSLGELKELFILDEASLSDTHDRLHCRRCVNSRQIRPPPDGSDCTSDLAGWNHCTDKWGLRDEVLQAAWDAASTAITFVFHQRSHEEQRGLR
RAD52 inh: RAD52 (human) annealing inhibition; inhibition, % at 18.7 µM; recombinant RAD52 DNA annealing, FRET fluorescence; P43351; 360,000 tested, 0.46% active;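 active means every replicate showing at least 50% inhibition; inconclusive means mean inhibition at least 50% but not in every replicate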
dFosB act: enhances mouse delta FosB homodimer DNA binding | AID 493131 | P13346 | purified delta FosB, TAMRA-CDK5 oligo fluorescence polarization; percent of positive-control signal above neutral wells | activation, % at 25 µM | 340,000 tested, 0.99% active;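 active means mean activation above about 17%, with every replicate also reaching it, limit read from the data, passing the limit was not always enough; inconclusive means only one of the two conditions met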
Hits are given with their value; - = inactive; ? = inconclusive; . = no result given. The list is not random: actives were taken first. Their share in the collection is about 1.5%.

SMILES	F508del corr	N-glyco inh	PvdQ acylase	RAD54 inh	RAD52 inh	dFosB act
C[C@H](CO)N1C[C@H](C)[C@H](CN(C)C(=O)c2ccncc2)Oc2ncc(C#CC3CCCCC3)cc2C1=O	-	.	.	-	-	.
CC(=O)NC(c1ccc(Cl)cc1)c1ccc2cccnc2c1O (stereo unspecified)	12	-	-	-	-	-
O=C(N/N=C\c1c(O)ccc2ccccc12)c1ccc(O)cc1	-	-	-	-	-	?
O=C(C[C@H]1CC[C@H]2[C@@H](COC[C@@H](O)CN2S(=O)(=O)c2ccc(Cl)cc2)O1)NCc1ccc(Cl)c(Cl)c1	-	.	.	-	-	.
N=c1sccn1CC(=O)Nc1ccc(S(N)(=O)=O)cc1	10.8	-	-	-	-	-
Cc1ccc(S(=O)(=O)N2C[C@@H](O)COC[C@H]3O[C@H](CC(=O)NCC4CCCCC4)CC[C@@H]32)cc1	-	.	.	-	82	.
COc1ccc(Br)cc1C(=O)Nc1ccc(C(=O)NCC(C)C)cc1	-	-	-	-	-	-
COc1cc(N/C(N)=N/c2nc(C)cc(C)n2)cc(OC)c1	-	-	-	-	81.3	-
O=C(COC(=O)c1ccc([N+](=O)[O-])o1)NC1CCCC1	-	-	-	-	-	-
O=C1C=CN(C2OC(CO)C(O)C2O)C(=O)C1 (stereo unspecified)	9.7	-	.	.	-	.
CCCC(=O)Nc1ccc2c(c1)OC[C@@H](C)N(C)C[C@@H](C)[C@H](OC)CN(C)C2=O	-	.	.	.	-	.
NC(=O)CC(NC(=O)Cc1ccc(Br)cc1)c1ccc(NC2CCCC2)c([N+](=O)[O-])c1 (stereo unspecified)	-	38	-	-	.	-
COc1ccc(C(=O)c2nccc3cc(OC)c(OC)cc23)cc1OC	.	-	-	-	.	-
C[C@@H]1CN([C@H](C)CO)C(=O)CCCn2nncc2CO[C@@H]1CN(C)Cc1ccc(C(=O)O)cc1	-	.	.	.	-	.
O=C(Cc1ccccc1)N1CC(=O)N2[C@H](C1)[C@@H](c1ccc(-c3ccccc3)cc1)[C@@H]2CO	-	.	.	.	-	.
Cc1cc(C)cc(NC(=O)Cn2nnc(C(=O)NCCc3ccccc3)c2N)c1	-	-	-	-	-	83
O=C(C[C@H]1C[C@@H]2c3cc(NC(=O)CC4CC4)ccc3O[C@@H]2[C@@H](CO)O1)NCc1ccccn1	-	.	.	-	-	.
CCOc1cc(N2CCOCC2)c(OCC)cc1NC(=O)CN1C(=O)NC2(CCCCC2)C1=O	22	-	-	-	-	-
CCOC(=O)[C@]12CCCC=C1N(Cc1cccc3ccccc13)C(=O)[C@H](CC(=O)NCc1cccc(C(F)(F)F)c1)C2	11.2	.	.	.	-	.
CN[C@H]1CCc2cc(OC)c(OC)c(OC)c2-c2ccc(N(C)CC(OC)OC)c(=O)cc21	10.8	-	-	-	-	-
CN1CCN(C(c2ccc(Cl)cc2)c2cc(Cl)c3cccnc3c2O)CC1 (stereo unspecified)	-	33.3	-	-	-	-
COC(=O)c1cn(NC(=O)C2CCC(C)CC2)c(=O)c2ccccc12 (stereo unspecified)	.	-	-	-	.	-
Oc1ccc(Br)cc1-c1cc(-c2ccccc2)n[nH]1	.	-	-	-	.	-
CCC(=O)NC(c1ccc(C)cc1)c1ccc2cccnc2c1O (stereo unspecified)	11	-	-	-	-	-
Nc1c(N(Cc2ccccc2)C(=O)COc2ccc([N+](=O)[O-])cc2)c(=O)[nH]c(=O)n1Cc1ccccc1	-	123	-	-	-	-
SMILES	F508del corr	N-glyco inh	PvdQ acylase	RAD54 inh	RAD52 inh	dFosB act
Nc1ccc(OCCCc2c(N)nc(N)nc2N)cc1	-	-	-	-	-	21
Cn1cccc1/C=C1\SC(=Nc2ccccc2)NC1=O	15	-	-	-	-	-
Cn1cccc1/C=C1\SC(=Nc2cccc(O)c2)NC1=O	9.1	-	-	-	-	-
C=C(C)Cc1c(C)c(C#N)c2nc3ccccc3n2c1NCCCN(C)C	-	38	.	-	-	.
COc1cc(C(=O)Nc2ccc3c(c2)CCN3C(C)=O)cc(OC)c1OC	11.5	?	-	.	-	-
COc1cc2nc(SCc3ccc(F)cc3)n(Cc3cccs3)c(=N)c2cc1OC	.	-	-	-	.	-
COc1ccccc1C1CC(=O)Nc2cc3c(cc21)OCCO3 (stereo unspecified)	11	-	-	-	-	-
C[C@@H]1CN([C@@H](C)CO)C(=O)Cc2cc(NC(=O)NC3CCCCC3)ccc2O[C@H]1CN(C)CC1CC1	-	.	.	-	-	.
COc1ccc(NC(=O)c2ccc([N+](=O)[O-])o2)cc1	-	30.9	-	-	-	-
C[C@@H]1CN([C@H](C)CO)C(=O)c2cccc(NS(C)(=O)=O)c2O[C@@H]1CN(C)CC1CC1	-	.	.	-	-	.
Cc1ccc(S(=O)(=O)N2C[C@H](O)COC[C@H]3O[C@H](CC(=O)NCC4CCCCC4)CC[C@@H]32)cc1	-	.	.	-	65	.
Cc1ccc(S(=O)(=O)Nc2ccc3c(c2)n(C)c(=O)n3C)cc1	-	65	-	-	-	-
C[C@H]1CN([C@@H](C)CO)C(=O)c2cc(NC(=O)c3ccncc3)ccc2O[C@H]1CN(C)C(=O)Nc1cccc2ccccc12	-	.	.	-	-	.
Cc1nc(NC(=O)c2cccc(-c3cc4ccccc4oc3=O)c2)ccc1Br	.	-	-	.	.	168
COCC(=O)N1CCCCN2[C@@H](CO)[C@H](c3ccc(C#Cc4ccc(OC)cc4)cc3)[C@@H]2C1	-	.	.	-	-	.
CCOc1cc(C2Nc3cccc4cccc(c34)N2)ccc1O	.	-	-	-	.	32
Cc1ccccc1OCC(=O)N/N=C/c1ccncc1	.	-	-	.	.	-
O=C(C[C@@H]1CC[C@H]2[C@@H](COC[C@@H](O)CN2Cc2nccs2)O1)NCc1ccc(F)cc1	-	.	.	-	-	.
C[C@@H]1CN([C@@H](C)CO)C(=O)Cc2cc(NC(=O)Nc3ccc(C(F)(F)F)cc3)ccc2O[C@H]1CN(C)CC1CC1	-	.	.	-	-	.
COCCn1c(=S)[nH]c2cc(C(=O)N3CCc4ccccc43)ccc2c1=O	.	-	-	.	.	-
COc1ccc(NC(=O)CN2C(=O)NC3(CCCC3)C2=O)c(OC)c1	-	-	-	-	-	-
O=C(NCc1ccccc1Cl)c1cccc2c1C(=O)c1ccc(-c3ccc(OC(F)(F)F)cc3)cc1S2(=O)=O	.	304	-	-	.	-
COc1cc(/C=C2\SC(=S)N(CC(=O)Nc3ccc(O)cc3)C2=O)cc(OC)c1OC	-	-	-	.	-	18
Cc1ccccc1N=Nc1ccc(O)c2ncccc12	.	-	-	-	-	-
CCN1CCc2c(sc(NC(=O)Nc3ccc(Cl)c(Cl)c3)c2C(N)=O)C1	.	-	-	-	-	56
CCN(CC)S(=O)(=O)c1cccc(NC(=O)CN2C(=O)NC3(CCC(C)CC3)C2=O)c1 (stereo unspecified)	-	32	-	-	-	-
COc1ccc2nc3oc(C(=O)NCc4cccs4)cc3cc2c1	.	-	-	-	.	60
CCCCn1c(N)c(N(CC(C)C)C(=O)C2CCN(S(=O)(=O)c3ccc(C)cc3)CC2)c(=O)[nH]c1=O	-	-	-	.	-	56

Compound activity from PubChem BioAssay.
